According to PubChem BioAssay (NCATS):
Inconclusive results are not listed. Active and inactive are the calls of the source. Calls come from the whole dose curve; as a rule, active = well fitted inhibition curve with a large enough effect; inconclusive = small, poorly fitted or top-dose-only effect; inactive = flat fitted curve, though single readings scatter.

Assay: qHTS to identify inhibitors of the type 1 interferon - major histocompatibility complex class I in skeletal muscle: primary screen against the NCATS LOPAC collection (AID 1347405);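 note: lytic HiBiT luminescence reporting HLA-B protein level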
Conditions: iHSKM muscle cells, IFN-b-induced MHC-I HiBiT luminescence, 24 h; series mostly up to 45.9 µM; activity change, negative = inhibition: at the top concentration
Description: Assay Submitter (PI): Travis B. Kinder Ph.D. & James Inglese Ph.D.
Assay Development and Screening Technology Laboratory (ADST)
National Center for Advancing Translational Sciences (NCATS), Rockville, MD
National Institute of Health (NIH), Bethesda, Maryland
Idiopathic inflammatory myopathies, collectively referred to as myositis, are a group of rare autoimmune diseases characterized by skeletal muscle inflammation, weakness, and usually accompanied by systemic pathologies of the skin, lungs, or vasculature. Current immunosuppressive therapies and glucocorticoids are often not curative and are accompanied by harsh side effects, especially in children with juvenile myositis. We initiated a drug repurposing and development program to identify more targeted, less toxic therapeutics to treat myositis. Although its cause is not known, muscle from a subset of patients have an abundance of the inflammatory type 1 interferon (IFN) and a down-stream product major histocompatibility complex class I (MHC class I), which are both thought to contribute to damage and weakness. We conducted quantitative high throughput screening on 6,576 compounds (4,679 unique) through a series of cell-based assays to identify those that inhibit the IFN-stimulated expression of MHC class I in muscle precursor cells (myoblasts). The compound identification and evaluation strategy utilized a primary screen with reporter-tagged MHC class I in genome-engineered myoblasts, ATP content counter screen for viability, HLA-ABC immunofluorescence secondary screen, and HLA-B RT-qPCR tertiary screen.
The primary screen utilized CRISPR/Cas9 genome-engineering of immortalized human myoblasts, C25cl48, where a pro-luminescent reporter HiBit was fused to the C-terminus of endogenous MHC class I allele HLA-B*08:01 (HLA-B HiBit myoblasts). HiBit is an 11 amino acid fragment of NanoLuc luminescent reporter (Promega Corporation), and when complexed to the larger LgBit fragment, the reconstituted enzyme produces light in the presence of furimazine substrate (Schwinn et al., 2018). Briefly, HLA-B HiBit myoblasts were plated into 1536-well plates, treated with 4.0 ng/ml human IFN-beta and 1,280 compounds from the Library of Pharmacologically Active Compounds 1280 library (LOPAC1280, Sigma Aldrich) in a 7-point, 1:4.3 titration with a high final concentration of 46 uM. After 24 hrs of treatment, cells were assayed by Nano-Glo HiBiT Lytic Detection System (Promega) and luminescence measured by a ViewLux 1430 Ultra HTS (Perkin Elmer).
Schwinn MK, Machleidt T, Zimmerman K, Eggers CT, Dixon AS, Hurst R, Hall MP, Encell LP, Binkowski BF, Wood K V. 2018. CRISPR-Mediated Tagging of Endogenous Proteins with a Luminescent Peptide. ACS Chem Biol 13:467-474. doi:10.1021/acschembio.7b00549
PROTOCOL TABLE (as described by Inglese et al., 2007)
SEQUENCE No. (e.g., 1, 2, 3, etc.); […] (e.g., Cells, Incubation, Reagent, etc.); VALUE; DESCRIPTION
1a; Cells; 5 uL; Use a Multidrop Combi (Thermo Scientific) to seed 350 cells/well into nine Greiner 1536 well white/solid bottom, high base, TC plates in 5 ul/well of iHSKM growth medium (GM) without dexamethasone into columns 1+2. Add metal lids with gas-exchange holes
1b; Cells; 5 uL; Use a Multidrop Combi (Thermo Scientific) to seed 350 cells/well into nine Greiner 1536 well white/solid bottom, high base, TC plates in 5 ul/well of iHSKM GM without dexamethasone + 4 ng/ml IFN-b into columns 3 - 48. Add metal lids with gas-exchange holes
2; Incubate; 1 hr; Incubate at 37 C, 5% CO2, 95% RH
3; Compounds; 23 nl; Use Pin Tool (Wako) to transfer DMSO control, ruxolitinib IFN-b inhibitor control [High Concentration = 80 uM final, 16-pt, 1:2 in duplicate], and library compounds in DMSO
4; Incubate; 24 hrs; Incubate at 37 C, 5% CO2, 95% RH
5; Dispense; 2.5 ul; Use BioRAPTR FRD (Beckman Coulter) to add HiBit lytic reagent
6; Incubate; 10 min; Incubate in the dark at ambient temperature for lysis
[…]
% is set by controls: 0 for no effect and ±100 for the full control effect.

| Compound | activity change, negative = inhibition | outcome |
| --- | --- | --- |
| O=P1(N(CCCl)CCCl)NCCCO1 (centres undefined) | 1.37% (inactive) | – |
| CCCCCN(C)CCC(O)(P(=O)(O)O)P(=O)(O)O | 1.45% (inactive) | – |
| CC(C)N(CCC(C(N)=O)(c1ccccc1)c1ccccn1)C(C)C (centres undefined) | – | inactive |
| CCC1(c2ccc(N)cc2)CCC(=O)NC1=O (centres undefined) | 3.26% (inactive) | – |
| CN1C(=O)CCS(=O)(=O)C1c1ccc(Cl)cc1 (centres undefined) | 9.43% (inactive) | – |
| COc1ccc2c(c1OC)C(=O)O[C@H]2[C@@H]1c2cc3c(cc2CCN1C)OCO3 | -3.81% (inactive) | – |
| CC(C)(C)NCC(O)c1ccccc1Cl (centres undefined) | -5.25% (inactive) | – |
| O=c1[nH]oc2c1CCNC2 | 2.83% (inactive) | – |
| NCCc1ccc(O)cc1 | 2.16% (inactive) | – |
| Cc1ncsc1CCCl | -2.22% (inactive) | – |
| CC(NC(C)(C)C)C(=O)c1cccc(Cl)c1 (centres undefined) | -4.41% (inactive) | – |
| O=C(CCCN1CCC2(CC1)C(=O)NCN2c1ccccc1)c1ccc(F)cc1 | -27.8% (inactive) | – |
| CC(C)c1cccc(C(C)C)c1O | -9.84% (inactive) | – |
| C=C(C)[C@H]1CN[C@H](C(=O)O)[C@H]1CC(=O)O | -2.08% (inactive) | – |
